Records with an inconclusive call do not appear. A call without a number means that no potency is given here. The source made the active and inactive calls. The call rests on the fitted dose curve; in most records, active means well fitted cell-killing curve with a large enough effect; inconclusive means small, poorly fitted or top-dose-only effect; inactive means flat fitted curve, though single readings scatter.
assay: Quantitative highthroughput screen to assess conditional lethalithy of P12 Ichikawa cells grown in RPMI1640 with untreated serum (RPMI+s) (AID 1963881); details: ATP luminescence, 48 h; Potency: viability; series mostly up to 45.8 µM; further: nearly all actives have a fitted effect of over 35% in size
Source text: Assay Provider: Jason Cantor Ph.D.
Department of Biochemistry
University of Wisconsin-Madison, Madison, WI, USA
Chemical screening studies have identified drug sensitivities across hundreds of cancer cell lines but most putative therapeutics fail to translate. Discovery and development of drug candidates in models that more accurately reflect nutrient levels in human blood is a major challenge. Here we performed high-throughput screens in conventional versus Human Plasma-Like Medium (HPLM) to identify compounds that were "missed" when screening using the artificial culture condition. Sets of conditional anticancer compounds spanned phases of clinical development and included non-oncology drugs were assessed. […] We also traced conditional phenotypes for several chemotherapeutics to availability of HPLM-specific metabolites and confirmed others for compounds whose reported targets are encoded by nonessential genes. Our findings establish generalizable strategies for exploiting conditional lethality in HPLM to reveal therapeutic candidates and mechanisms of action in cancer cells.
Described herein are the results of each viability screens against three cell lines: NOMO1 (an acute myeloid leukemia cell line); P12-Ichikawa (a T-cell acute lymphoblastic leukemia); and SEM (a B-cell ALL). Each assay was screened using 3 different cell culture media: homemade human plasma-Like medium with 10% dialyzed fetal bovine serum (HPLM+ds); RPMI1640 with 10% untreated FBS and 5mM glucose (RPMI+s); and RPMI1640 with 10% dialyzed fetal bovine serum and 5 mM glucose (RPMI+ds).
PROTOCOL TABLE (as described by Inglese J, Shamu CE and Guy RK. 2007)
SEQUENCE No. (e.g., 1, 2, 3, etc.); […] (e.g., Cells, Incubation, Reagent, etc.); VALUE and DESCRIPTION.
1; Cells; 5 uL; white, solid bottom 1536-well Greiner assay plate.
2; Compounds; 23 nL; Kalypsis pin tool (Wako USA) equipped with a 1536-well pin head to transfer to the assay plates.
3; Incubation; 48 hours; 37C incubation.
4; Reagent; 3 uL; CellTiter Glo (Promega).
5; Incubation; 5 min, room temperature
6; Detection; Luminescence, Viewlux PerkinElmer.
NOTES (numbers refer to Sequence numbers above)
1. Briefly, 5 ul of cell reagent was dispensed using a Multidrop Combi Dispenser. The NOMO1 and SEM cells were plated at 500 cells/well and the P12-Ichikawa line at 1000 cells/well.
2. After seeding the cells, 23 nL of MIPE 4.1 library compounds (in DMSO) were added to each plate using a Kalypsys 1536 Pintool dispenser. Bortezomib at final concentration of […] and DMSO were added to each plate as positive and negative controls respectively. For each screen, MIPE 4.1 compounds were added over an eleven-point concentration range […] in 3-fold dilutions.
3. Each plate was covered with a stainless steel gasketed lid to prevent evaporation and incubated for 48 hour at 37C, 95% relative humidity, and 5% CO2.
4-5. Three microliter CellTilter-GloTM luminescent substrate mix (Promega) reagent was added to the assay plate and incubated at room temperature for 5 min.
6. The luminescence signal was measured using a ViewLux (PerkinElmer) multiplate reader with a 2 second exposure time per plate. Data for each compound were normalized as percent viability such that measurements for DMSO and the empty well controls in each plate were defined as 100% and 0%, respectively.
Potency means the concentration at half of the fitted maximal effect.

Row | Compound | Potency
1 | CCN(C(=O)c1c(O)c2c(Cl)cccc2n(C)c1=O)c1ccccc1 | 2.35 µM (active)
2 | COc1cc(NC(=O)c2ccc(-c3ccc(Cl)cc3)o2)cc(OC)c1 | inactive
3 | CNC(=O)CN1CCC(Oc2cc3c(Nc4cccc(Cl)c4F)ncnc3cc2OC)CC1 | 2.09 µM (active)
4 | CCCCc1oc2ccccc2c1C(=O)c1cc(I)c(OCCN(CC)CC)c(I)c1 | inactive
5 | Cn1cc(-c2ccc3ncc(Cc4ccc5ncccc5c4)n3n2)cn1 | inactive
6 | CN(C)CC[C@H](CSc1ccccc1)Nc1ccc(S(=O)(=O)NC(=O)c2ccc(N3CCN(Cc4ccccc4-c4ccc(Cl)cc4)CC3)cc2)cc1[N+](=O)[O-] | 2.64 µM (active)
7 | O=C(c1ccc(C(=O)N2CCC(N3CCCC3)CC2)c(Nc2ccccc2)c1)N1CCC(N2CCCC2)CC1 | inactive
8 | CCN1CCCC1CNC(=O)c1cc(S(=O)(=O)CC)c(N)cc1OC (stereo not given) | inactive
9 | CCc1ccc(C(=O)Nc2cc(CN3CCN(C)CC3)cc(C(F)(F)F)c2)cc1C#Cc1cnc2ccnn2c1 | inactive
10 | C#Cc1cccc(Nc2ncnc3cc(OC)c(OCCCCCCC(=O)NO)cc23)c1 | 0.235 µM (active)
11 | Cn1c(CNc2ccc(C(=N)N)cc2)nc2cc(C(=O)N(CCC(=O)O)c3ccccn3)ccc21 | inactive
12 | O=C(Nc1cccnn1)N1CCC(=Cc2cccc(Oc3ccc(C(F)(F)F)cn3)c2)CC1 | inactive
13 | N#CC(c1ccc(Cl)cc1)c1c(Cl)cc(-n2ncc(=O)[nH]c2=O)cc1Cl (stereo not given) | inactive
14 | NC[C@H]1O[C@H](O[C@H]2[C@@H](O)[C@@H](O[C@H]3O[C@H](CO)[C@@H](O)[C@H](N)[C@@H]3O)[C@H](N)C[C@@H]2N)[C@H](N)C[C@H]1O | inactive
15 | O=c1c(-c2ccc(O)cc2)coc2cc(O)cc(O)c12 | inactive
16 | COc1ccc(C(C)=O)c(O)c1 | 8.33 µM (active)
17 | O=C(c1ccccc1)c1ccc2n1CCC2C(=O)O (stereo not given) | 3.72 µM (active)
18 | COc1cc(Nc2ncc(F)c(Nc3ccc4c(n3)N(COP(=O)(O)O)C(=O)C(C)(C)O4)n2)cc(OC)c1OC | inactive
19 | C[C@@H](NCCCc1cccc(C(F)(F)F)c1)c1cccc2ccccc12 | inactive
20 | O=c1[nH]nc(Sc2ncc([N+](=O)[O-])s2)n1-c1ccc2c(c1)OCCO2 | 8.33 µM (active)

Row | Compound | Potency
21 | O=C(CCc1ccc(O)cc1)c1c(O)cc(O)cc1O[C@@H]1O[C@H](CO)[C@H](O)[C@H](O)[C@H]1O | inactive
22 | NC[C@H]1O[C@H](O[C@@H]2[C@@H](O)[C@@H](O[C@H]3O[C@H](CO)[C@@H](O)[C@H](N)[C@@H]3O)[C@H](N)C[C@@H]2N)[C@H](O)[C@@H](O)[C@H]1O | inactive
23 | Cc1cc(-c2ccc(CC(=O)Nc3ccc(-c4cccnc4)cc3)cc2)ccn1 | 16.6 µM (active)
24 | Cc1c(C(=O)Nc2ccc(N3C[C@@H](C)O[C@@H](C)C3)nc2)cccc1-c1ccc(OC(F)(F)F)cc1 | 4.18 µM (active)
25 | Clc1ccc(-c2nc3sccn3c2C=NOCc2ccc(Cl)c(Cl)c2)cc1 | inactive
26 | O=C(CCCN1CCC(O)(c2ccc(Cl)cc2)CC1)c1ccc(F)cc1 | inactive
27 | CN(C)c1nc(N(C)C)nc(N(C)C)n1 | inactive
28 | COc1ccc(C=Cc2cc(OC)c(OC)c(OC)c2)cc1O | inactive
29 | CC(=O)SC[C@@H](C)C(=O)N1CCC[C@H]1C(=O)N[C@@H](Cc1ccccc1)C(=O)O | inactive
30 | COc1cc2c(Nc3ccc(NC(=O)c4ccccc4)cc3)ncnc2cc1OCCCN1CCOCC1 | 4.69 µM (active)
31 | Cc1[nH]c(=O)c(C#N)cc1-c1ccc2nccn2c1 | inactive
32 | COc1cc(C=CC(=O)O)ccc1O | inactive
33 | O=C(Nc1cccc(Cl)c1)Nc1ncc(CCNc2ncnc3ccsc23)s1 | 0.418 µM (active)
34 | CCOc1cc(CC(=O)N[C@@H](CC(C)C)c2ccccc2N2CCCCC2)ccc1C(=O)O | 2.64 µM (active)
35 | O=C(Nc1cccnc1)N1CCC(Cc2cccc(Oc3ccc(C(F)(F)F)cn3)c2)CC1 | 3.72 µM (active)
36 | Cc1cc(SCc2sc(-c3ccc(C(F)(F)F)cc3)nc2C)ccc1OCC(=O)O | inactive
37 | CC(C)Cc1ccc(C(C)C(=O)O)cc1 (stereo not given) | inactive
38 | CCOc1cc2ncc(C#N)c(Nc3ccc(OCc4ccccn4)c(Cl)c3)c2cc1NC(=O)C=CCN(C)C | 1.05 µM (active)
39 | CCCCCCCCCCCCCC(=O)N[C@H](CO)[C@H](O)c1ccc([N+](=O)[O-])cc1 | 2.35 µM (active)
40 | CC(C)OC(=O)[C@H](C)N[P@](=O)(OC[C@H]1O[C@@H](n2ccc(=O)[nH]c2=O)[C@](C)(F)[C@H]1O)Oc1ccccc1 | 6.62 µM (active)
